# According to PubChem BioAssay (EPA / NIEHS):
# Active and inactive are the calls of the source. How the source made its calls: active means hit-call score of the fitted dose curve at least 0.9, where 1 is the maximum; inactive means score below 0.9.
# Test: APR_HepG2_MicrotubuleCSK_72hr: Apredica 72-hour HepG2 Assay for Microtubule CSK Stabilty (AID 2282919)
# Settings: HepG2 microtubule cytoskeleton, high-content imaging, actives raise or lower the signal
# Experimental: APR_HepG2_72hr is a cell-based, multiplexed-readout assay that uses HepG2, a human liver cell line, with measurements taken at 72 hours after chemical dosing in a 384-well plate.APR_HepG2_MicrotubuleCSK_72hr is one of 10 assay component(s) measured or calculated from the APR_HepG2_72hr assay. It is designed to make measurements of protein conformation, a form of conformation reporter, as detected with fluorescence intensity signals by HCS Fluorescent Imaging technology.Data from the assay component APR_HepG2_MicrotubuleCSK_72hr was analyzed into 1 assay endpoint. This assay endpoint, APR_HepG2_MicrotubuleCSK_72hr, was analyzed with bidirectional fitting relative to DMSO as the negative control and baseline of activity. Using a type of conformation reporter, measures of protein for gain or loss-of-signal activity can be used to understand the signaling at the cellular-level. Furthermore, this assay endpoint can be referred to as a primary readout, because this assay has produced multiple assay endpoints where this one serves a signaling function. To generalize the intended target to other relatable targets, this assay endpoint is annotated to the cell morphology intended target family, where the subfamily is cell conformation.
# Cells were treated with dimethyl sulfoxide (DMSO) as a solvent control at a final concentration of 0.5% v/v or with compounds in DMSO with a resulting final DMSO concentration of 0.5% v/v. Compound treatment was done at concentrations of 0.39, 0.78, 1.56, 3.12, 6.24, 12.5, 25, 50, 100, and 200 uM in duplicate on each plate. Cells were treated with compounds for 1, 24, or 72 hr. Carbonyl […] m-chloro-phenylhydrazone (CCCP) and taxol were used as positive controls for mitochondrial function and cytoskeletal stability, respectively; DMSO served as the negative control for this experiment. Cells were fixed by the direct addition of 50 uL formaldehyde in Hank's Balanced Salt Solution (HBSS) to a final concentration of 3.7%. After incubation in the fixation medium for 30 min at room temperature (293-298 K), cells were rinsed twice with HBSS and treated with cell permeabilization buffer (16 uL of 0.5% Triton X-100) for 10 min at room temperature (293-298 K) before labeling. For mitochondrial membrane potential and mitochondrial measurements, pre-fixed cells were incubated with 50 uL of MitoTracker Red CMXRos (Invitrogen) at a concentration of 250 nM for 30 min before fixation. In the remaining cases, post-fixed cells were labeled by incubation with a multiplexed mixture of primary antibodies in HBSS for 60 min at room temperature (293-298 K) to detect immunoreactivity of c-Jun (1:500), phospho-histone H3 (1:100), phospho-histone H2A.x (1:200), p53 (1:400), alpha-tubulin (1:200) and Hoechst 33342 (2 ug/mL). Cells were labeled for multiplexed imaging on two separate plates: a) Hoechst 33342, MitoTracker Red, phospho-histone H3, and alpha-tubulin, and b) Hoechst 33342, phospho-histone H2A.x, and c-Jun. A final rinse with HBSS (50 uL) was performed before analysis. The primary and secondary antibodies for the proteins were phospho-histone H3 (rabbit anti-phospho-histone H3 and FITC-donkey anti-rabbit IgG), phospho-histone H2A.x (mouse anti-phospho-histone H2A.x and FITC-donkey anti-mouse IgG), c-Jun (rabbit anti-phospho-c-Jun and Cy3-donkey anti-rabbit IgG), p53 (sheep anti-p53 and Cy5-donkey anti-sheep IgG), alpha-tubulin (mouse anti-alpha-tubulin and Cy5-donkey anti-mouse IgG). These antibodies are available as the CellCiphr HepG2 assay kit (Millipore).Digital images of each well were captured using a Cellomics ArrayScan VTI (Thermo Scientific Cellomics) (0.8 NA objective, 0.63x optical coupler, and XF-93 filter set) at 20x magnification. The images were acquired using the autofocus feature of the ArrayScan instrument, which entails the following steps. First, the camera focuses on channel 1 (Hoechst 33342), where nuclei are identified. Second, a Z offset of 1 um is used for capturing mitochondria (MitoTracker Red). […]
Compound,outcome,AC50
Oc1cc(Cl)c(Cl)cc1Cl,inactive,–
CC(C)O.CC(C)O.OCCN(CCO)CCO.OCCN(CCO)CCO.[Ti],inactive,–
O=C(N[C@H]1CN2CCC1CC2)c1ccc2c(c1)OCCO2,inactive,–
OCCN(CCO)CCO,inactive,–
CCCCCCCCCCCCc1cccc(S(=O)(=O)O)c1,inactive,–
Cc1cc(C)cc(C)c1,inactive,–
Clc1cccc(Cl)c1,inactive,–
CN(C)C(=S)S,–,1.78 µM (active)
N#Cc1cccnc1,inactive,–
CC(C)(C)c1ccccc1O,inactive,–
O=C(O)C1(c2ccc3c(c2)OC[C@H](Cc2ccc(-c4ccccc4)cc2)[C@H]3O)CCCC1,inactive,–
Clc1cccc(Cl)c1Cl,inactive,–
